Experimental data as given in PubChem BioAssay (NCI).
This is part of a sample that, as a whole, favours compounds with a hit. Of some 83,000 tested, about 20% had one in any assay.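 How to read the values: 0–100, growth inhibition (40 = 60% inhibited); 0, no net growth; -100 to 0, cell death (-40 = 40% of starting cells died; -100 = all dead).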 The source made the active and inactive calls.

test system: SK-MEL-5 melanoma; assay: NCI-60 one-dose screen, 48 h (100 = growth as untreated, 0 = no growth, -100 = all killed); settings: 10 µM unless noted
Method: Growth inhibition of the SK-MEL-5 human tumor cell line is measured as a screen for anti-cancer activity. Cells are grown in 96 well plates and exposed to the test compound for 48 hours. Compounds are tested at a single concentration, which is 10^-5 M for most compounds. The reported endpoint is percent growth (GI% or GIPRCNT), where numbers from 0 - 100% represent growth inhibition, and numbers from -100% - 0 represent cell death. For example, a value of 40 represents 60% growth inhibition. A value of 0 means no net growth occurred over the course of the experiment. A value of -40 indicates 40% of cells at the beginning of the experiment died by the end of the experiment. A value of -100 means all cells are dead at the end of the experiment.
NCI-60 Human Tumor Cell Lines Screen was performed using the standard one-dose NCI protocol, which is described in more detail at https://dtp.cancer.gov/discovery_development/nci-60/default.htm.
Compounds with GIPRCNT values below 10 were considered active. Activity score was based on GIPRCNT using the following formula: […]
Score is 0 for GIPRCNT values of 100 or above, 50 for GIPRCNT values of 0, and 100 for GIPRCNT values of -100.

SMILES | growth
COC1=CC(=O)C(OC)=C(OC)C1=O | 97.5% (inactive)
CC1=C(NCCN2CCCC2)C(=O)c2c(OCc3ccc(C(F)(F)F)cc3)cccc2C1=O | 85.2% (inactive)
O=C(Nc1cccc2c1C(=O)c1cccc(Nc3cccc4c3C(=O)c3cccc(NC(=O)c5ccccc5)c3C4=O)c1C2=O)c1ccccc1 | 112% (inactive)
O=c1cc(-c2ccccc2)[nH]c2ccccc12 | 29.4% (inactive)
C=C1CC[C@@H]2[C@](C)(COC(C)=O)[C@H](OC(C)=O)CC[C@@]2(C)[C@@H]1CC(Nc1ccc(S(=O)(=O)Nc2ccc(Cl)nn2)cc1)C1=CCOC1=O (stereo not given in full) | 35.8% (inactive)
C(=N\Nc1ccccn1)/c1ccccn1 | -4.55% (active)
CCOC(=O)C(=Cc1ccccc1F)C(=O)OCC | 92.8% (inactive)
O=S(=O)(NCCCNc1cc(-c2cn(-c3ccccc3)nc2-c2ccccc2)ccn1)c1ccc(C(F)(F)F)cc1 | 36.8% (inactive)
C=C1CCC2C3(C)COC(c4cccc(Cl)c4)OC3CCC2(C)C1/C=C/C1=CCOC1=O (stereo not given) | 35% (inactive)
CCN(C(=O)CN1CCN(c2cc3c(cc2F)c(=O)c(C(=O)O)cn3CC)CC1)c1nc(-c2ccccc2)cs1 | -55.6% (active)
CCN(CC)CCCNc1cccc2c(SCc3ccccc3)ccnc12 | 85.4% (inactive)
COc1ccc(CN(c2ccc(C)cc2)C2OC(=O)c3ccccc32)cc1OC (stereo not given) | 94.7% (inactive)
CN1CCN(Cc2ccc(NC(=O)c3cncc(C#Cc4c(N)ncc5ccc(C#N)cc45)c3)cc2C(F)(F)F)CC1 | -35.5% (active)
COc1ccc(S(=O)(=O)NCCCNc2cc(-c3c(-c4cccc(OC)c4)nc4sccn34)ccn2)cc1 | -10.9% (active)
CCOC(=O)Cc1cnn(C)c1NC(=O)c1ccc(Cl)cc1NC(C)=O | 95.3% (inactive)
O=C1c2cc3c(cc2-c2c1c1cc(F)c(F)cc1c(=O)n2C[C@H](O)CO)OCO3 | -91.5% (active)
C/C(Cc1ccc(Cl)cc1)=C(\c1ccc(OCCN2CCCCCC2)cc1)c1ccc(OC(=O)Cc2ccccc2)cc1 | 84.1% (inactive)
O=C1c2cccnc2C(=O)c2c1c(C(=O)OCCN1CCOCC1)c1ccccn21 | -90.5% (active)
COc1c2ccccc2c(OC)c2[nH]c(=O)ccc12 | -96.7% (active)
COc1ccc(CCN2CC=Cn3c2nc2ccccc2c3=O)cc1 | -13.8% (active)

SMILES | growth
O=C(Nc1ccc(CN2CCOCC2)cc1)c1[nH]ncc1Nc1ncnc2sccc12 | -16.5% (active)
CN(C)c1ccc(C2Nc3ccccc3-n3cccc32)cc1 (stereo not given) | 93.2% (inactive)
COc1ccc2nc3cc(Cl)ccc3c(N3CCN(c4ccnc(N5CCN(C)CC5)n4)CC3)c2c1 | 84.7% (inactive)
Nc1cc(-c2nc3sccn3c2-c2ccnc(NCCCNS(=O)(=O)c3ccc(F)cc3)n2)ccc1F | 27.2% (inactive)
Cc1cc2cc3cc(C)c(N(C)C)cc3nc2cc1N(C)C | 28.5% (inactive)
CN(C)c1ccc(/C=C\C2=[N+](C)c3ccccc3C2(C)C)cc1 | 3.41% (active)
Clc1nc(Cl)c2c3c(sc2n1)CCCC3 | 50.8% (inactive)
COc1cc(C2C(C(=O)c3cccs3)=C(O)C(=O)N2CCN2CCOCC2)cc(OC)c1OC (stereo not given) | 96.1% (inactive)
COc1ccc2c(c1)C(=O)/C(=C/c1cccc(OCC(=O)Nc3nc4c(s3)CCCC4)c1)O2 | -14% (active)
CCCCCCCCCC(=O)Oc1ccc(/C(=C(/C)c2ccccc2)c2ccc(OCCN3CCCC3)cc2)cc1 | -98.5% (active)
O=C(Cc1ccccc1)c1ccc(Cl)cc1 | 103% (inactive)
CS(CCCCN=C=S)=NC(=O)c1c(F)c(F)c(F)c(F)c1F (stereo not given) | 96.1% (inactive)
CC/C(Cc1ccccc1)=C(/c1ccc(O)cc1)c1ccc(OCCN2CCCC2)cc1 | -100% (active)
CC(=O)Oc1ccc(Nc2c3ccccc3nc3ccccc23)cc1 | -73.2% (active)
O=C(O)c1c([N+](=O)[O-])cnc2ccccc12 | 97.4% (inactive)
Cc1ccc2c(c1)n([O-])c1cc(Cl)ccc1[n+]2=O | 107% (inactive)
CCNS(=O)(=O)c1ncnc2nc[nH]c12 | 113% (inactive)
O=C(/C=C\c1ccc2ccccc2n1)c1cc(Cl)ccc1O | 97% (inactive)
CCc1ccc(C(c2ccc(CC)cc2)C(Cl)(Cl)CCl)cc1 | 90% (inactive)
O=[N+]([O-])c1cccc(-c2nc3sccn3c2-c2ccnc(NCCCNS(=O)(=O)c3ccc(Br)cc3)n2)c1 | -15.6% (active)
